This passage reports outcome, Potency and max response results from PubChem BioAssay (NCATS).

Records with an inconclusive call do not appear. Values without a mark were called inactive. Calls of active or inactive are those of the source. The call rests on the fitted dose curve; in most records, active means well fitted inhibition curve with a large enough effect; inconclusive means small, poorly fitted or top-dose-only effect; inactive means flat fitted curve, though single readings scatter.

For test [1], the system named is HaCat. As to the kind of experiment: Cytotoxic Profiling of Annotated Libraries Using Quantitative High-Throughput Screening (AID 1296008). Further: potency means the concentration at half of the fitted maximal effect. On max response: on the % scale 0 is the no-effect control and ±100 the full control effect. The note with it: Five cell lines viability, CellTiter-Glo ATP luminescence, 48-72 h; max response: active compounds read low. Put shortly: (§1)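 Compounds were pin-transferred onto cells and incubated 48 or 72 hr at 37 degree Celsius, 95% humidity. CellTiter-Glo was added, plates sat 10 min at room temperature, then ATP-coupled luminescence was imaged as the viability read-out.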
In general terms: In ATP-based viability assays light output follows the ATP content of the culture.

The subject of a further test is KB-3-1. Described as above. The note with it: Five cell lines viability, CellTiter-Glo ATP luminescence, 48-72 h; max response: active compounds read low. An outline of the steps:
as §1

The subject of test [2] is NIH3T3. The test is described as above. The note with it: Five cell lines viability, CellTiter-Glo ATP luminescence, 48-72 h; max response: active compounds read low. An outline of the steps:
as §1

Test [3] concerns HACAT. Nature of the test: qHTS assay to identify novel small-molecules to repurpose for Merkel cell carcinoma treatment (AID 1296009). The note with it: MCC and control cell lines, CellTiter-Glo viability, 72 h; series mostly up to 44.8 µM. An outline of the steps: (§2)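 Luminescence from CellTiter-Glo, read 10 min after addition at room temperature, reported viability following a 72 hr, 37 degree celsius treatment with NPC or MIPE compounds in titration; values normalized to plate controls.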
(qHTS replaces the single test concentration by a dilution series.)

Test [4] concerns NIH3T3. Described as above. The note with it: MCC and control cell lines, CellTiter-Glo viability, 72 h; at 44.8 µM (top of the series) unless noted. Put shortly:
as §2

For a further test, the system named is HEK293T. The test is described as above. The note with it: MCC and control cell lines, CellTiter-Glo viability, 72 h; at 44.8 µM (top of the series) unless noted. An outline of the steps:
as §2
Further: nearly all actives have a fitted effect of over 60% in size.

In the case of `COC(=O)C1=CO[C@@H](O[C@@H]2O[C@H](CO)[C@@H](O)[C@H](O)[C@H]2O)[C@@H]2C(COC(C)=O)=C[C@H](O)[C@H]12`, the outcome in the test on HaCat [1], in the test with KB-3-1 and in the test with NIH3T3 [2] was inactive. In addition, the Potency entry in the test on HACAT [3] is “inactive”. The outcome with NIH3T3 [4] is “inactive [at 17.4 µM]”.

On to `CCOC(=O)c1sc(NC(=O)[C@H](C(C)C)n2c(=O)[nH]c3ccccc3c2=O)nc1C`, for which the molecule was classed as inactive with HaCat [1]. The max response with KB-3-1 is 8.45%. Also, the Potency result in the test with HACAT [3] was “inactive”.

As to `Cc1nc2ccc(Oc3ccc(F)cc3)cc2c(=O)n1C[C@H]1CCCN(C(C)C)C1`, the molecule was called inactive in the test on HaCat [1]. Besides, the max response in the test on KB-3-1 is 5.64%. Besides, the Potency result with HACAT [3] was “inactive”.

As for `COc1c2c(c(CO)c3c1C(=O)OC3)OC1(C)CCC3(O)C(C)(C)OC(=O)CCC3(C)C1C2` (stereo unspecified), the max response in the test with HaCat [1] was -24.1%; in the test with NIH3T3 [2], -8.25%. For the same molecule, the result with KB-3-1 was inactive. The outcome in the test with HEK293T was “inactive [at 17.4 µM]”.

As to `C[C@H](CCC(=O)O)[C@H]1CC[C@H]2[C@@H]3C[C@H](O)[C@@H]4C[C@H](O)CC[C@]4(C)[C@H]3CC[C@]12C`, the outcome in the test with HaCat [1], with KB-3-1, with NIH3T3 [2] and with NIH3T3 [4] was inactive. Also, the Potency result in the test on HACAT [3] was “inactive”.

In the case of `CNC(=O)c1cc(Oc2ccc3nc(N[C@@H]4CCCC[C@H]4O)sc3c2)ccn1`, in the test with HaCat [1], the result was inactive. The max response in the test with KB-3-1 is -18.3%. In addition, the Potency entry in the test with HACAT [3] was “inactive”.

On to `C=CC(=O)N1CCN(C(=O)CNc2cc(I)c(Cl)cc2O)CC1`, for which the molecule was classed as inactive in the test with HaCat [1]. Besides, the Potency with KB-3-1 is 20.6 µM (active). For the same molecule, in the test on HACAT [3], the Potency result is “inactive”.

Regarding `CCCC(=O)O[C@@H]1[C@@H]2[C@@H](OC(C)=O)[C@]3(C)C(=O)[C@H]4[C@@H](OC(C)=O)C(C)(C)C[C@H]4[C@]3(C)C(=O)[C@@]2(OC(C)=O)C[C@@H]1C`, the molecule was classed as inactive with HaCat [1] and with NIH3T3 [2]. In the test on KB-3-1, the max response is 8.81%. Also, the Potency result in the test on HACAT [3] was “inactive”. Also, the outcome in the test with NIH3T3 [4] was “inactive [at 17.4 µM]”.
